# Measured values taken from article PMC5540273 (PLoS ONE, 2017).
# System: GAK
# 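Note: kd values determined as follow-up on hits from a single-replicate KINOMEscan panel screen.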
row,SMILES,Kd
1,COc1cccc(C2=C(Nc3cc(Cl)c(O)c(Cl)c3)C(=O)NC2=O)c1 [SB-390767],> 10000 nM
2,COc1cc2ncnc(Nc3cccc(Br)c3)c2cc1OC.Cl [GI230329],29 nM
3,c1ccc(-c2ccnc3[nH]ccc23)cc1 [SB-693578],3700 nM

# System: GSK3A
row,SMILES,Kd
1,COc1ccc(CSc2nnc(-c3ccc4ncsc4c3)o2)cc1C(F)(F)F,79 nM
2,O=C(Nc1n[nH]c2nc(-c3ccco3)c(Br)cc12)C1CCN(Cc2ccccc2)C1.O=C(O)[C@H](O)[C@@H](O)C(=O)O (stereo not drawn) [SB-742034],130 nM
3,COc1ccc(CSc2nnc(-c3ccc4nccn4c3)o2)cc1C(F)(F)F,250 nM
4,O=C(Nc1n[nH]c2nc(-c3cccs3)c(Br)cc12)C1CCCC1 [SB-743341],62 nM
5,O=C(Nc1n[nH]c2nc(-c3cccs3)c(Br)cc12)C1CC1 [SB-735297],91 nM
6,O=c1cc(N2CCOCC2)nc2n(Cc3ccccc3F)ccn12 [GSK2297428],> 10000 nM
